From publication PMC5540273 (PLoS ONE, 2017)

Tests used:
Settings in all cases: concentration: 1 μM, replicates: in singlicate; n = 1
[1] = test system: MTOR
[2] = test system: MUSK
[3] = test system: MYLK2
[4] = test system: MYLK4
[5] = test system: MYLK
[6] = test system: MYO3A
[7] = test system: MYO3B
[8] = test system: T1, NDR1
T1 construct: gene STK38

[9] = test system: NDR2
[10] = test system: NEK10
[11] = test system: NEK11
[12] = test system: NEK1
[13] = test system: NEK2
[14] = test system: NEK3
[15] = test system: NEK4
[16] = test system: NEK5
[17] = test system: NEK6
[18] = test system: NEK7
[19] = test system: NEK9
[20] = test system: T2, NIK
T2 construct: gene MAP3K14
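Further: KINOMEscan kinase panel screen.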

SMILES	%Inh [1]	%Inh [2]	%Inh [3]	%Inh [4]	%Inh [5]	%Inh [6]	%Inh [7]	%Inh [8]	%Inh [9]	%Inh [10]	%Inh [11]	%Inh [12]	%Inh [13]	%Inh [14]	%Inh [15]	%Inh [16]	%Inh [17]	%Inh [18]	%Inh [19]	%Inh [20]
Cc1cccc(NC(=O)Nc2ccc(Oc3ncnc4ccn(C)c34)cc2)c1	26%	17%	0%	0%	0%	0%	5%	30%	0%	0%	0%	0%	0%	19%	0%	0%	16%	0%	1%	5%
Nc1ncc(-c2ccc3nccc(-c4ccncc4)c3c2)cc1S(=O)(=O)N1CCOCC1 [GSK1627798]	99.3%	0%	0%	0%	20%	0%	0%	6%	0%	16%	0%	0%	12%	0%	5%	0%	0%	0%	2%	0%
O=C(Nc1n[nH]c2cc(-c3ccoc3)ccc12)C1CC1 [SB-738481]	0%	0%	89%	19%	29%	0%	0%	6%	0%	0%	4%	0%	8%	2%	1%	0%	11%	16%	0%	9%
CC(C)c1nc(-c2cccc(NS(=O)(=O)c3c(F)cccc3F)c2F)c(-c2ccnc(Nc3ccc(N4CCOCC4)nc3)n2)s1 [GSK2008607]	10%	10%	0%	0%	18%	78%	65%	62%	65%	0%	98.6%	82%	99.1%	1%	51%	26%	99.1%	92.9%	93.6%	0%
CN1CCN(CCCNc2nccc(-c3c(-c4ccc(F)cc4)nn4cc(C(F)(F)F)ccc34)n2)CC1 [GW621581]	0%	0%	8%	0%	0%	0%	0%	10%	0%	10%	14%	0%	14%	0%	0%	0%	0%	11%	0%	18%
Cn1cc(-c2ccc3c(c2)CCN3C(=O)Cc2cccc(F)c2)c2c(N)ncnc21 [GSK2603358]	16%	5%	83%	0%	18%	51%	5%	0%	7%	22%	8%	31%	73%	11%	22%	28%	0%	0%	0%	23%
CCS(=O)(=O)c1ccc(OC)c(Nc2nccc(-c3c(-c4cccc(NC(=O)c5c(F)cccc5F)c4)nn4ncccc34)n2)c1 [GSK326180]	15%	11%	9%	2%	17%	30%	6%	0%	0%	21%	0%	0%	4%	14%	6%	15%	0%	0%	10%	6%
Cc1ccc(F)c(C(=O)Nc2cccc(-c3nn4ccccc4c3-c3ccnc(Nc4cccc(F)c4)n3)c2)c1F [GSK361061]	13%	22%	17%	0%	33%	10%	0%	15%	0%	11%	0%	0%	0%	8%	18%	12%	9%	14%	16%	5%
Nc1ncnc2c1nc(-c1ccccc1)n2-c1ccccc1 [SKF-97293]	8%	11%	0%	25%	32%	13%	38%	32%	14%	21%	30%	23%	0%	2%	26%	0%	15%	6%	0%	34%
Cc1occc1-c1ncc(OC[C@@H](N)Cc2c[nH]c3ccccc23)cc1-c1ccc2[nH]nc(C)c2c1.O=C(O)C(F)(F)F [GSK682037]	7%	7%	21%	0%	29%	75%	38%	30%	0%	4%	0%	24%	0%	0%	0%	24%	0%	0%	8%	78%
Cn1cc(-c2ccc3c(c2)CCN3C(=O)Cc2cccc(Cl)c2)c2c(N)ncnc21 [GSK2606590]	0%	29%	71%	0%	8%	43%	21%	0%	0%	18%	0%	26%	66%	1%	22%	32%	11%	0%	18%	23%
COc1ccc(Nc2nccc(N3CCC(NC(=O)Nc4cccc(OC)c4)C3)n2)cc1 (stereo not shown) [GSK1379742]	10%	8%	14%	0%	2%	0%	0%	0%	0%	0%	0%	0%	17%	0%	0%	3%	0%	0%	2%	7%
Cc1cccc(Nc2nc(N[C@H]3CCNC3)ncc2C(N)=O)c1.Cl [GSK2197149]	0%	0%	0%	81%	16%	2%	0%	0%	0%	56%	0%	50%	0%	7%	27%	8%	0%	0%	0%	20%
CN(c1ccc(NC(=O)Nc2cc(C(F)(F)F)ccc2F)cc1)c1ccnc(Nc2ccc(S(N)(=O)=O)cc2)n1 [GW809893]	0%	95.3%	65%	16%	0%	50%	37%	27%	11%	0%	0%	100%	0%	15%	26%	31%	20%	0%	37%	38%
Cc1ccc(C)c(NC(=O)NC2CCN(c3ccnc(Nc4ccc(F)cc4)n3)C2)c1 (stereo not shown) [GSK1379720]	15%	5%	0%	0%	2%	5%	0%	0%	0%	9%	15%	0%	0%	8%	27%	4%	0%	0%	0%	22%
COCCOCCOc1cc2ncc3c4ccc(C#N)cc4[nH]c3c2cc1OC	0%	6%	54%	72%	33%	10%	0%	60%	0%	0%	0%	0%	53%	33%	0%	0%	0%	15%	7%	65%
COc1cc(Nc2nccc(-c3c(-c4cccc(NC(=O)c5c(F)cccc5F)c4)nn4ncccc34)n2)cc(OC)c1OC [GSK327238]	8%	25%	10%	7%	9%	38%	40%	20%	0%	15%	0%	0%	92.7%	0%	12%	58%	17%	18%	41%	13%
Cc1ccc(C(=O)Nc2ccc(Nc3ccnc4cc(-c5nccs5)ccc34)cc2O)cc1.Cl [GW494702]	6%	4%	11%	0%	0%	34%	6%	2%	9%	0%	40%	0%	0%	0%	3%	0%	0%	0%	0%	12%
COc1cc(Nc2nccc(-c3c(-c4cccc(NC(=O)c5c(F)cccc5F)c4)nn4ccccc34)n2)cc(OC)c1OC [GSK323521]	33%	23%	91.6%	5%	8%	26%	100%	22%	0%	10%	0%	8%	78%	0%	34%	22%	25%	33%	48%	19%
CCc1ccc(-c2ccc3c(c2)-c2c(cnn2C)S(=O)(=O)N3C)cc1	0%	14%	0%	1%	0%	16%	25%	0%	0%	9%	0%	0%	5%	0%	0%	0%	0%	0%	0%	0%
